From PMC7862700, “An all-to-all approach to the identification of sequence-specific readers for epigenetic DNA modifications on cytosine”

Legend:
Assay in all cases: DAPPL (digital affinity profiling via proximity ligation, sequencing); 10 mM Tris-HCl pH 7.5, 50 mM NaCl, 1 mM DTT, 4% glycerol, room temperature, 30 min; GST-TFs on glutathione beads, 16-mer random dsDNA library, 0.1% formaldehyde crosslink after washing; high values mean tight binding
Conditions in all cases: protein: recombinant; tags: N-terminal GST; dsDNA, one strand shown
ELK1 = biological target: T1, ELK1 (Homo sapiens, UniProt P19419 1-428)
T1 sequence: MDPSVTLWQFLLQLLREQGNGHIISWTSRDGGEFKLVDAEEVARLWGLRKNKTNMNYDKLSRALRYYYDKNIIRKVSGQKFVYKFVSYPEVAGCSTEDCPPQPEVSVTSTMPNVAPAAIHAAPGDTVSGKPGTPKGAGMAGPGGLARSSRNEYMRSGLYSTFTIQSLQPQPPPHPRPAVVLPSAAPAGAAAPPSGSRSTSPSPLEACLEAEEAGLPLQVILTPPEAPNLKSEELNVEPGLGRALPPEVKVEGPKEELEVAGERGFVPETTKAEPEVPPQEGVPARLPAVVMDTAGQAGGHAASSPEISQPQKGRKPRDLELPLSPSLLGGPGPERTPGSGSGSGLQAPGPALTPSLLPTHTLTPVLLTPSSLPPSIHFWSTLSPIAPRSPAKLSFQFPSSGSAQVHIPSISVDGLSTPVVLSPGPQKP
Summary of the method: (§1)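 Pools were built from human transcription factors expressed in yeast as GST fusions, captured on glutathione beads and DNA-barcoded, along with a tag-only sample. Incubation with 200 nmole of a 16-mer random double-stranded DNA library lasted 30 min at room temperature in Tris/NaCl/DTT/glycerol buffer, and was followed by washing, 0.1% formaldehyde crosslinking, proximity ligation, PCR amplification and Illumina NextSeq500 sequencing. Binding signal is the quotient of each hexamer's read frequency for a factor and its frequency for the tag-only sample.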

GABPA = biological target: T2, GABPA (Homo sapiens, UniProt Q06546 1-454)
T2 sequence: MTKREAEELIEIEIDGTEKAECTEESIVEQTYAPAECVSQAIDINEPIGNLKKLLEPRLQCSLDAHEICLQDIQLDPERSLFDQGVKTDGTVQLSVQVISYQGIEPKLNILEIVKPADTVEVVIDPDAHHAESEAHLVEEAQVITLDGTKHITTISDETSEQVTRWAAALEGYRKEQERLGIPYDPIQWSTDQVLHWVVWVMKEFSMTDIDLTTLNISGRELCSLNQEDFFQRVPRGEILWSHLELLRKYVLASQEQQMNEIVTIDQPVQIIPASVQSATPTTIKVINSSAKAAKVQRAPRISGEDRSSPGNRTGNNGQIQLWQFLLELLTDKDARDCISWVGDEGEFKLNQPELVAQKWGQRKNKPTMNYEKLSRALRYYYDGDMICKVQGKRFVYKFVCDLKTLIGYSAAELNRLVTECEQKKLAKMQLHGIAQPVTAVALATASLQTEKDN
Summary of the method: as §1

ERG = biological target: T3, ERG (Homo sapiens, UniProt P11308 1-479)
T3 sequence: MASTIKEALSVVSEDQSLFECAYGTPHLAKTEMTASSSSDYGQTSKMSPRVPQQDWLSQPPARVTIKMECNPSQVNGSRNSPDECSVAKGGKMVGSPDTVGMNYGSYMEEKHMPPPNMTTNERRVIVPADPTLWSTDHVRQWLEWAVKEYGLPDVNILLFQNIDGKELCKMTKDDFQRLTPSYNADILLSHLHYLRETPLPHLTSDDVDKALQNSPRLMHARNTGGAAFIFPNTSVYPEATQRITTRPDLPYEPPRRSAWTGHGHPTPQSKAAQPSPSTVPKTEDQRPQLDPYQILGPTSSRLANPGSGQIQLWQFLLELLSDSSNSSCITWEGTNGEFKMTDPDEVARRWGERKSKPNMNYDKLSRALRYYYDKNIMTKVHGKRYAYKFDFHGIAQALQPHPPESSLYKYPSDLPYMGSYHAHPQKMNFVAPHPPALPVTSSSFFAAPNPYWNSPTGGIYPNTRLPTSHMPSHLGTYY
Summary of the method: as §1

ELF1 = ELF1 (Homo sapiens, UniProt P32519 1-619)
ELF1, sequence (P32519 whole entry): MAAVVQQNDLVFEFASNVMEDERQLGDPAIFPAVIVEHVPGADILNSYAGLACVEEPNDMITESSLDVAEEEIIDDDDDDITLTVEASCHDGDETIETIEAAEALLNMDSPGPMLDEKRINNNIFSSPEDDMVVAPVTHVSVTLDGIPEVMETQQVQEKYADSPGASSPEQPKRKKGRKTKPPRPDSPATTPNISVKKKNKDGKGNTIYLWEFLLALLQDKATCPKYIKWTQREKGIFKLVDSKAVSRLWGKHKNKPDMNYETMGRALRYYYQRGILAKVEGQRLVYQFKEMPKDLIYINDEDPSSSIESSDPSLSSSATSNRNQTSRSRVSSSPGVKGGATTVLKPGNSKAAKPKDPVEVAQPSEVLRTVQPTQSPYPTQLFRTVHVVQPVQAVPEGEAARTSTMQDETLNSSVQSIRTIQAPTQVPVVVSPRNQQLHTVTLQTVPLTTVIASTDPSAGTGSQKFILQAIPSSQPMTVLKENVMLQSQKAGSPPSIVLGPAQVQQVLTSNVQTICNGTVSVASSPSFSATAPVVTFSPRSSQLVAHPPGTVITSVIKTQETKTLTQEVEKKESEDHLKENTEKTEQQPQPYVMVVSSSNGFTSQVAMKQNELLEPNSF
Summary of the method: as §1

EHF = biological target: T4, EHF (Homo sapiens, UniProt Q9NZC4 1-300)
T4 sequence: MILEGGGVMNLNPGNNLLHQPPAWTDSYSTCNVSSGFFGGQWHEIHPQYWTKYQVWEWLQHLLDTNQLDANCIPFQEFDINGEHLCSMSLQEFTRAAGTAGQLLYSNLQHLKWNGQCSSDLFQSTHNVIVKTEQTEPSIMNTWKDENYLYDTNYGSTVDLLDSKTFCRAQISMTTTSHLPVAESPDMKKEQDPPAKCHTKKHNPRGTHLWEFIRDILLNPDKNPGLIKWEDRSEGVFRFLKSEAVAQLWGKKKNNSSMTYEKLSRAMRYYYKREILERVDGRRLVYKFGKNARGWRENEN
Summary of the method: as §1

SPI1 = SPI1 (Homo sapiens, UniProt P17947 1-270)
Summary of the method: as §1

SPIB = SPIB (Homo sapiens, UniProt Q01892 1-262)
SPIB, sequence (Q01892 whole entry): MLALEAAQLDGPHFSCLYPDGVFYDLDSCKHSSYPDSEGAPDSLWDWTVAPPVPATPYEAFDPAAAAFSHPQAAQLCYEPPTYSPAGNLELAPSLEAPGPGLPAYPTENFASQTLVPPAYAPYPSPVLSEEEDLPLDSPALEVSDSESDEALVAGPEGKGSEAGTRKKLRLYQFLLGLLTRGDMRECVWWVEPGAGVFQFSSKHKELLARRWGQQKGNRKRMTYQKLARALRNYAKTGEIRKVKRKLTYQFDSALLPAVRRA
Summary of the method: as §1

FEV = biological target: T5, FEV (Homo sapiens, UniProt Q99581 1-238)
T5 sequence: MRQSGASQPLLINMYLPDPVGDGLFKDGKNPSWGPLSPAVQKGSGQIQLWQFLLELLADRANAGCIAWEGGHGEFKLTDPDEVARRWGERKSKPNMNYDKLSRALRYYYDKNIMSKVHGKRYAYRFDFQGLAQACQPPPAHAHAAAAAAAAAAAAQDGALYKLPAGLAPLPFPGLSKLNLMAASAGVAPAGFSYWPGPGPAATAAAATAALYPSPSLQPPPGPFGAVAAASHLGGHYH
Summary of the method: as §1

ETV5 = ETV5 (Homo sapiens, UniProt P41161 1-510)
ETV5, sequence (P41161 whole entry): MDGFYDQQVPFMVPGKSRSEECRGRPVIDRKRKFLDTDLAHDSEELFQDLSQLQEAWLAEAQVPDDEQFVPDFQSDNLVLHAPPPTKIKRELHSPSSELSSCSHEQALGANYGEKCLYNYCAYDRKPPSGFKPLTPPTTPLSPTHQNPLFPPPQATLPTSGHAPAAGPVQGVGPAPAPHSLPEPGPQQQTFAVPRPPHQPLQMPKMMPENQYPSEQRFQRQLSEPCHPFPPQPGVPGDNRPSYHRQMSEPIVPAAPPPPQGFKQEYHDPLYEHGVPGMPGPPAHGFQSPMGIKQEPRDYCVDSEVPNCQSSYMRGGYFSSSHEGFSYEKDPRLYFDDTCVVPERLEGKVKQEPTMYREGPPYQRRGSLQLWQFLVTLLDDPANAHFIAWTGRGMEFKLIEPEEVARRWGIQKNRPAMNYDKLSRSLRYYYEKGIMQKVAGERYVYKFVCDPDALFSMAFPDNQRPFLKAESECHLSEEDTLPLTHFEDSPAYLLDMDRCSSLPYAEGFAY
Summary of the method: as §1

ELF4 = ELF4 (Homo sapiens, UniProt Q99607 1-663)
ELF4, sequence (Q99607 whole entry): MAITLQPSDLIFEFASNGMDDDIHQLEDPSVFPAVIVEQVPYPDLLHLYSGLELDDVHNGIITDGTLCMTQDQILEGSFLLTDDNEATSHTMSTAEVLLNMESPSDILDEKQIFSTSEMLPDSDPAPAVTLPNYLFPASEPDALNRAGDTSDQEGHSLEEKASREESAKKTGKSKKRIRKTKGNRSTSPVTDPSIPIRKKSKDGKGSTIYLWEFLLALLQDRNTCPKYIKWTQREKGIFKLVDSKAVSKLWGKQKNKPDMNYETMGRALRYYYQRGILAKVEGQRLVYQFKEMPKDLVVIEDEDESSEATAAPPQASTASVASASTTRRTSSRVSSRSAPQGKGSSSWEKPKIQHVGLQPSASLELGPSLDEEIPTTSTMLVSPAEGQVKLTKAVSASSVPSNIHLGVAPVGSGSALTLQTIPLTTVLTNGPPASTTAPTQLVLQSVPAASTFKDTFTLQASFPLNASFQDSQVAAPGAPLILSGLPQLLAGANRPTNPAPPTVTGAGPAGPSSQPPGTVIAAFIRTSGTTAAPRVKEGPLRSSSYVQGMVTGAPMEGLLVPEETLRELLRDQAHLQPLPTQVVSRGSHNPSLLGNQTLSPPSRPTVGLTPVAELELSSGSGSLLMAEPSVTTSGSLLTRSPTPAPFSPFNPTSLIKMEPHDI
Summary of the method: as §1

ELF3 = biological target: T6, ELF3 (Homo sapiens, UniProt P78545 1-371)
T6 sequence: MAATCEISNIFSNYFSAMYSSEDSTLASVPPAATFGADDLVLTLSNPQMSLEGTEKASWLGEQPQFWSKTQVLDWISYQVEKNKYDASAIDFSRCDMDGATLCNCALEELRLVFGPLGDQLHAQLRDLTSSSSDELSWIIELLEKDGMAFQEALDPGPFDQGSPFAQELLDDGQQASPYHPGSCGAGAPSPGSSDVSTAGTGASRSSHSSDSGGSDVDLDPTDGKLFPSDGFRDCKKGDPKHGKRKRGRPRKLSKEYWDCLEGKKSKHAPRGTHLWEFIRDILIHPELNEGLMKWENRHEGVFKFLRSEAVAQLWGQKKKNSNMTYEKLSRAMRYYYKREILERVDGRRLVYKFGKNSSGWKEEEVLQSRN
Summary of the method: as §1

ETV1 = ETV1 (Homo sapiens, UniProt P50549 1-477)
ETV1, sequence (P50549 whole entry): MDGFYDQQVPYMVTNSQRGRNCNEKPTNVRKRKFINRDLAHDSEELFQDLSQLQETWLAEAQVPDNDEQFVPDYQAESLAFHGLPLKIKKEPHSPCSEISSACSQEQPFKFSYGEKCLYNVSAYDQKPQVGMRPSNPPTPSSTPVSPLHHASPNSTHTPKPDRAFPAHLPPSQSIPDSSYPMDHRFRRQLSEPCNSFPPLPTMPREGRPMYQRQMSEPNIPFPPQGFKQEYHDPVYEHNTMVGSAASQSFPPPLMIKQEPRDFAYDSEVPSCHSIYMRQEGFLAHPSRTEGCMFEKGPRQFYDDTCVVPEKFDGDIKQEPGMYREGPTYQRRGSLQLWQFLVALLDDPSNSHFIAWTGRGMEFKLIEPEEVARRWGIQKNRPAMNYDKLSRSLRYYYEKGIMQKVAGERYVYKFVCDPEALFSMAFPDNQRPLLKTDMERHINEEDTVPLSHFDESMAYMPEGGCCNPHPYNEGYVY
Summary of the method: as §1

ERF = biological target: T7, ERF (Homo sapiens, UniProt P50548 1-548)
T7 sequence: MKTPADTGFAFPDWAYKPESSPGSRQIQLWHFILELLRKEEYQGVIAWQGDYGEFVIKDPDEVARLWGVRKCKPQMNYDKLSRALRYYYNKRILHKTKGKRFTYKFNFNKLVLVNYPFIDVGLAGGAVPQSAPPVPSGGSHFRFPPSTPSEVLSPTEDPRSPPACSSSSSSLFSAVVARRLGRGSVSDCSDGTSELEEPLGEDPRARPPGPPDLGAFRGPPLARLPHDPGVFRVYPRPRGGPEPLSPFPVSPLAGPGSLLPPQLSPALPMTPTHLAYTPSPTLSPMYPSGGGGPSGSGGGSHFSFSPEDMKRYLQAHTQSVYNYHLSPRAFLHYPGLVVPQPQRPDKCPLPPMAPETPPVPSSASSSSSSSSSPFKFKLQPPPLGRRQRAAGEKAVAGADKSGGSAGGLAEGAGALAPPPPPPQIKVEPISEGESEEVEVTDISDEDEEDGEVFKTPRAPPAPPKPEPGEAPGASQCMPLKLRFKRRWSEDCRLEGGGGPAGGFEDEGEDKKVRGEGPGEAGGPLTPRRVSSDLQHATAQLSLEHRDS
Summary of the method: as §1

SPDEF = biological target: T8, SPDEF (Homo sapiens, UniProt O95238 1-335)
T8 sequence: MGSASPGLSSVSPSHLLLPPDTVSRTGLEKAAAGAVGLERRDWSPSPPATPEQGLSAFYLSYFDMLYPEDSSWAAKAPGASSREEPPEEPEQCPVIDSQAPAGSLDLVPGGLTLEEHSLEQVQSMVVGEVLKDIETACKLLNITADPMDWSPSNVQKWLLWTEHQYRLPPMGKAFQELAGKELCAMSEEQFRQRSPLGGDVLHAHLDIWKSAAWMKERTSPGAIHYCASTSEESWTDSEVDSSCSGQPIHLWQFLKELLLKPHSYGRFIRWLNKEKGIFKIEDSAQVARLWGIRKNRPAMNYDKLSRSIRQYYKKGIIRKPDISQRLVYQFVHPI
Summary of the method: as §1

ETV3 = biological target: T9, ETV3 (Homo sapiens, UniProt P41162-2 1-143)
T9 sequence: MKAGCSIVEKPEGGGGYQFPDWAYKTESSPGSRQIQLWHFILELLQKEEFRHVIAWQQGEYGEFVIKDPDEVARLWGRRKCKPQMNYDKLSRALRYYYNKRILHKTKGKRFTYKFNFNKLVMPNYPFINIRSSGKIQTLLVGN
Summary of the method: as §1

ELK4 = biological target: T10, ELK4 (Homo sapiens, UniProt P28324-2 1-405)
T10 sequence: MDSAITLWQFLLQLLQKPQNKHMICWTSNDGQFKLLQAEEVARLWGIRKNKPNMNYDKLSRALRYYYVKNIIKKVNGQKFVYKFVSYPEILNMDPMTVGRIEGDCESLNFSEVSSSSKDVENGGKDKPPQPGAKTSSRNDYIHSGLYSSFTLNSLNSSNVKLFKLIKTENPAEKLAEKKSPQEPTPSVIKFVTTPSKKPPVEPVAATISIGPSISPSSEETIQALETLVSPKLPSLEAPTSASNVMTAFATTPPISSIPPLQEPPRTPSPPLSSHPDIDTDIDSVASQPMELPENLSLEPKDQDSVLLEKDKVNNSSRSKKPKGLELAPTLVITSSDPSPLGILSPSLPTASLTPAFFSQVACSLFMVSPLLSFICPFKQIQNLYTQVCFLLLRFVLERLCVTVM
Summary of the method: as §1

ETS2 = biological target: T11, ETS2 (Homo sapiens, UniProt P15036 1-469)
T11 sequence: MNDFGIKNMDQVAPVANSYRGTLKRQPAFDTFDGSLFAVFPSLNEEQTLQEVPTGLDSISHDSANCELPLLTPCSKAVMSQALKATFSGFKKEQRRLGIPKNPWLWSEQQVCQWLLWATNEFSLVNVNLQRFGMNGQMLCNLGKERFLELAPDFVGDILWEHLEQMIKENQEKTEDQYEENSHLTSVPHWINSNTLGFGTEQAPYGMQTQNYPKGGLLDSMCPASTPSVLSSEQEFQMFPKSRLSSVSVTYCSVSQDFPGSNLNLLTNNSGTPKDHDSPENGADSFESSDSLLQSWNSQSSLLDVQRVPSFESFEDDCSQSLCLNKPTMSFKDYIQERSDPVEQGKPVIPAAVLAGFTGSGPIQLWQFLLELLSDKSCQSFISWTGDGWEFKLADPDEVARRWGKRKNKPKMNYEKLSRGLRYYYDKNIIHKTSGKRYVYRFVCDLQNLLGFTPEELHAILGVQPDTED
Summary of the method: as §1

Sequence | binding signal (ELK1) | binding signal (GABPA) | binding signal (ERG) | binding signal (ELF1) | binding signal (EHF) | binding signal (SPI1) | binding signal (SPIB) | binding signal (FEV) | binding signal (ETV5) | binding signal (ELF4) | binding signal (ELF3) | binding signal (ETV1) | binding signal (ERF) | binding signal (SPDEF) | binding signal (ETV3) | binding signal (ELK4) | binding signal (ETS2)
TCGTAT | 1.08 fold enrichment (6-mer frequency, TF over GST control) | 1.01 fold enrichment (6-mer frequency, TF over GST control) | 1.03 fold enrichment (6-mer frequency, TF over GST control) | 1.03 fold enrichment (6-mer frequency, TF over GST control) | 1 fold enrichment (6-mer frequency, TF over GST control) | 1.02 fold enrichment (6-mer frequency, TF over GST control) | 1.07 fold enrichment (6-mer frequency, TF over GST control) | 1.05 fold enrichment (6-mer frequency, TF over GST control) | 1.02 fold enrichment (6-mer frequency, TF over GST control) | 1.02 fold enrichment (6-mer frequency, TF over GST control) | 1.05 fold enrichment (6-mer frequency, TF over GST control) | 1 fold enrichment (6-mer frequency, TF over GST control) | 1.06 fold enrichment (6-mer frequency, TF over GST control) | 1.05 fold enrichment (6-mer frequency, TF over GST control) | 1.05 fold enrichment (6-mer frequency, TF over GST control) | – | –
TAGTAG | 1.02 fold enrichment (6-mer frequency, TF over GST control) | 1.01 fold enrichment (6-mer frequency, TF over GST control) | 1.01 fold enrichment (6-mer frequency, TF over GST control) | – | – | – | 1.02 fold enrichment (6-mer frequency, TF over GST control) | – | 1.04 fold enrichment (6-mer frequency, TF over GST control) | – | 1.1 fold enrichment (6-mer frequency, TF over GST control) | – | 1.02 fold enrichment (6-mer frequency, TF over GST control) | 1.02 fold enrichment (6-mer frequency, TF over GST control) | 1.13 fold enrichment (6-mer frequency, TF over GST control) | 1.02 fold enrichment (6-mer frequency, TF over GST control) | 1.06 fold enrichment (6-mer frequency, TF over GST control)
